# D1 agonist = Allosteric Agonists of the Human D1 Dopamine Receptor: qHTS; activation, % at 2 µM; HEK293 T-REx D1 cells, calcium flux, agonist mode; hit rate 1% among 360,000; D(1A) dopamine receptor (Homo sapiens), P21728; in the data active means activation above about 30%; further: 0% is about no effect
# Target sequence (P21728 whole entry, looked up): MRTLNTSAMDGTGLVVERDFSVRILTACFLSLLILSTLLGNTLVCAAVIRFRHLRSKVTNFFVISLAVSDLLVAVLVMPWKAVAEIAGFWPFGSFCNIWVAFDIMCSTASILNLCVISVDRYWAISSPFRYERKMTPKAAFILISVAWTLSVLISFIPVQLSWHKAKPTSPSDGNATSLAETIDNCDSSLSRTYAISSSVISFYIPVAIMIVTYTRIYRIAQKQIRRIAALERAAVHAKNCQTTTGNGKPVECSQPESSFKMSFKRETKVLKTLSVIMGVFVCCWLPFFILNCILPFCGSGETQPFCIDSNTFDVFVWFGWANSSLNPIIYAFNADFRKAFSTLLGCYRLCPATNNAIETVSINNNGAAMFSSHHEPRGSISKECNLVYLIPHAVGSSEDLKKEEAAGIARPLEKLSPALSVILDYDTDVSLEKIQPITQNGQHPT
#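 Inducible HEK293 T-REx D1 cells, force-coupled to calcium signalling, were plated at 4000 cells/well with tetracycline and held overnight at 30 C. After no-wash calcium dye loading, compound-evoked calcium rise over 180 s flagged agonists.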
# DRD3 agonist = qHTS of D3 Dopamine Receptor Agonist: qHTS | D(3) dopamine receptor (Homo sapiens), P35462 | D3R DiscoveRx beta-arrestin cells, luminescence, 90 min | max activation, % | hit rate 0.58% among 410,000 | AID 652048, 2013; in the data active means max activation above about 30%; further: 0% is about no effect
#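 Agonist mode: compounds and dopamine controls were applied to plated cells for 90 min at 37 degrees C after an overnight attachment at 1500 cells/well. Luminescent read-out followed 30 - 60 minutes at room temperature with DiscoveRx detection reagent.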
# D1 PAM = Potentiators of Human D1 Dopamine Receptor: qHTS. D(1A) dopamine receptor (Homo sapiens), P21728. HEK293 TREx D1 cells, calcium flux, dopamine EC20 potentiation. potentiation, % at 10 µM. hit rate 0.036% among 360,000. AID 504651, 2011; in the data active means potentiation above about 30%; further: 0% is about no effect
# D1 antag = Antagonist of Human D 1 Dopamine Receptor: qHTS; D(1A) dopamine receptor (Homo sapiens), P21728; HEK293 TREx D1 cells, calcium flux, dopamine EC80; active compounds read low; activity change, negative = inhibition, % at 10 µM; hit rate 3.2% among 360,000; AID 504652, 2011; in the data active means activity change below about -30%; further: on the % scale 0 is the no-effect control and ±100 the full control effect
#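 Compound effects on dopamine-evoked calcium signalling were measured in tetracycline-induced HEK293 Trex D1 cells. Dopamine at EC80 followed a 180 s compound pre-read, and fluorescence was tracked kinetically for 180 s more.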
# DRD3 antagonist = qHTS of D3 Dopamine Receptor Antagonist: qHTS. D3R cells, DiscoveRx beta-arrestin luminescence, antagonist mode; active compounds read low. max response, negative = inhibition, %. hit rate 2.5% among 360,000; in the data active means max response below about -50%; further: on the % scale 0 is the no-effect control and ±100 the full control effect
#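 Cells expressing the human receptor were seeded at 1500 cells/well, incubated overnight at 37 degrees C in 5% CO2, then exposed to library compounds with dopamine controls for 90 minutes at 37 degrees C before luminescent detection.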
# * marks the source's active call; other numbers are inactive results; ? = inconclusive; . = no result given; ! = a repeat was not active. Shown are actives, neighbours in structure and some others; about 6% of the full set was active somewhere.
SMILES,D1 agonist,DRD3 agonist,D1 PAM,D1 antag,DRD3 antagonist
Cn1nnnc1SCCCNCc1cc(Br)ccc1OCc1ccccc1,39*,-25,-1,-25,.
Cc1ccccc1Cc1ccc(Cl)nn1,1,-1,-5,-44*,-7
CCOc1cc(C(=O)NCC(c2ccc(N(C)C)cc2)N2CCOCC2)cc(OCC)c1OCC (stereo not drawn),-2,-4,1,-1,.
c1ccc(COc2ccc(CN3CCN(c4ccccn4)CC3)cc2)cc1,1,51*,-7,19,-16
O=C(c1cccc(C(F)(F)F)c1)N1CCCCCC1,2,-6,-6,-56*,14
CCOC(=O)c1ccc(NCc2ccc(N(C)C)cc2)cc1,5,2,-11,-35*,?
N#CC1=C2SCC(O)(c3ccccc3)N2C(=O)CC1c1cccs1 (stereo not drawn),63*,-11,-9,-28,3
FC(F)(F)c1nc2nc(Cl)c(Cl)nc2[nH]1,.,-1,.,.,-8
Cc1ccc(S(=O)(=O)c2nnn3c2nc(N2CCN(c4ccc(F)cc4)CC2)c2cc(Cl)ccc23)cc1C,1,3,-5,-6,.
Cc1cc(C)cc(NC(=O)Cn2c(=O)n(C(C)C)c(=O)c3oc4ccccc4c32)c1,1,4,2,11,.
NC1=NC2(CCCCC2)n2c(nc3ccccc32)N1,10,5,-3,-4,6
Cn1cc(CN2CCN(Cc3ccc4c(c3)OCO4)CC2)c(-c2ccccc2F)n1,0,-2,-6,-31*,?
CCc1nnc(NC(=O)c2ccc(OC)cc2OC)s1,3,-5,-3,-30*,-7
CCCN1C2CCCC1CC(NC(=S)Nc1cccc(C)c1C)C2 (stereo not drawn),2,-6,-13,-13,-15
COc1ccc(NC(=O)c2nnn(Cc3ccc(Br)cc3F)c2N)c(OC)c1,34*,-22,11,25,.
COC(=O)Cc1ccc(NC(=S)N2CCC(Cc3ccccc3)CC2)cc1,1,22,-7,-32*,20
O=C(Nc1ccc(-c2csc(Nc3ccc(Cl)cc3)n2)cc1)c1cccc(C(F)(F)F)c1,1,30,-3,0,83
COc1ccccc1CCN1COc2c(cc3c(C)c(C)c(=O)oc3c2C)C1,8,-33,0,-31*,.
CCCCCCSc1cc(-c2nc3ccc(C)cn3c2NCc2ccccc2)ccc1OC,0,62*!,13,13,40
COc1ccccc1NC(=O)COC(=O)c1c[nH]c2ccccc12,9,-6,-2,-22,-1
CC(O)CNCCNCc1c(OCc2ccccc2)ccc2ccccc12 (stereo not drawn),122*,-32,-4,3,?
COc1ccc(/C=C/C(=O)c2ccc([N+](=O)[O-])o2)cc1OC,0,-29,4,4,?
Cc1c(C(=O)NCc2ccccc2C(F)(F)F)sc(=O)n1Cc1ccc2ccccc2c1,.,6,.,.,5
O=C(Nc1nccs1)c1cc(-c2ccco2)nc2ccccc12,1,8,2,21,6
O=C/C(=C\Nc1ccc(S(=O)(=O)CCO)cc1)c1nc2cc(Cl)ccc2o1,6,-24,-4,-7,-51*
S=C(NCCCN1CCOCC1)N1CCN(c2nc(-c3ccccc3)cs2)CC1,88*,-4,-8,-9,-24
COc1ccc(-c2nn(-c3ccccc3)cc2/C=N/NS(=O)(=O)c2ccccc2)cc1,2,3,-1,4,-12
COc1ccc(OCc2nc3ccccc3n2Cc2ccccc2Cl)cc1,16,5,-4,-1,.
COc1ccc(N2CCN(C(=O)C(=O)c3cn(CC(=O)N4CCOCC4)c4ccccc34)CC2)cc1,2,5,-7,3,0
Cc1nc(-c2ccccn2)nc(SCC(=O)c2ccc(F)cc2)c1Cl,1,-1,-1,-13,15

# Screening results (PubChem BioAssay)
